# “And” between values parts separate entries of the source, which are not always exact repeats. Identical values can stand only once. For some of these results: Potency and affinity values are given separately. The source made the active and inactive calls. Unless noted, no rule for the calls is given here.
# Legend:
# [1] = biological target: 6-phosphogluconate dehydrogenase, decarboxylating (Homo sapiens) (UniProt P52209); experiment: inhibition of human phosphogluconate dehydrogenase – biochemical, recombinant enzyme, NADPH absorbance, primary screen (AID 1159550;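 active = at least 20% inhibition of 6-phosphogluconate dehydrogenase activity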); conditions: recombinant 6PGD, NADPH absorbance 341 nm; at 10 µM; stronger effect = higher value
# [2] = EMT-state selective cytotoxicity in co-culture – imaging, PC-3E GFP, TEM4-18 mCherry, primary screen (AID 1345086;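 active = compounds killing one labelled cell type while sparing the other, by normalised counts and ratio limits, not self-fluorescent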;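 as to all read-outs here: cells exposed to compound for 72 h before imaging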;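 as to red/green cell ratio (normalised): normalised mesenchymal count divided by normalised epithelial count so high means epithelial killing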); conditions: PC-3E GFP / TEM4-18 mCherry co-culture, imaging cell counts, at 1 µM; for red/green cell ratio (normalised): actives lie on both sides, counts scaled to control wells, 1 = unselective
# [3] = compounds altering circadian rhythm period length – cell-based, LOPAC library, luminescence reporter (AID 2774); conditions: circadian reporter cells, at 7 µM, actives lie on both sides;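 also: values are relative to mean of DMSO wells on each plate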
# [4] = test system: Hepatitis C virus NS3 helicase; experiment: blockers of NS3h binding to ssDNA – biochemical, fluorescence polarization, LOPAC1280 library, primary screen (AID 687035; in the data active = inhibition above about 37%); conditions: Purified HCV NS3 helicase, Cy5-dT15 ssDNA binding fluorescence polarization; stronger effect = higher value; concentration not given here
# [5] = compounds altering Cy5-DNA-NS3h complex signal – biochemical, LOPAC1280, artefact control for HCV NS3 helicase inhibitor project (AID 687037); conditions: Cy5-DNA-NS3h complex fluorescence interference counterscreen
# [6] = viability loss with induced miR-34 in A549 – imaging, A549 dox-inducible miR-34, nuclei and caspase counts, primary screen (AID 1347080;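 active = compounds whose cell count with miR-34 switched on is under 0.7 times the count with it off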); conditions: A549 miR-34 inducible, Hoechst nuclei count, 48 h
# [7] = blockers of cellular phospholipid synthesis – cell-based, LOPAC library, screen 4, primary screen (AID 1347384); conditions: animal cells, phospholipid biosynthesis inhibition screen; at 10 µM
# [8] = MELAS cybrid and Rieske KO viability enhancers – cell-based, MELAS cybrids, Rieske KO mouse fibroblasts, CellTiter-Glo, primary screen (AID 1508586;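 active = mean z-score across replicates of 1.96 or higher in either the MELAS or the Rieske mutant cell line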;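 also: z relative to plate mean and SD of compound and empty wells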); conditions: low glucose
# [9] = galactose survival enhancers in mitochondrial complex I cybrids – cell-based, galactose medium, ATP luminescence, primary screen (AID 1645843;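 active = z-score of at least 1.8 in each of two replicates, scored against plate mean and spread of sample wells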;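 also: positive z means more ATP and so rescue of galactose-driven cybrid death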); conditions: complex I mutant cybrid cells, 72 h, stronger effect = higher value
# [10] = blockers of polyQ-driven CASP3 activation – cell-based (AID 1583); conditions: polyglutamine-induced caspase-3 activation, cell assay; stronger effect = higher value;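 tested at 10 µM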
# [11] = yeast 75Q aggregation reduction – 75Q-TubU reporter (AID 1593); conditions: Yeast 75Q polyglutamine aggregation reporter
# [12] = restoration of touch response, mutant HTT neurons – whole organism, C. elegans mechanosensory neurons, N-terminal huntingtin (AID 1599); conditions: C. elegans polyQ-huntingtin mechanosensory neurons, stronger effect = higher value
# [13] = blockers of cytochrome c efflux from mitochondria – biochemical, purified mitochondria (AID 1603); conditions: stronger effect = lower value;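 also: mouse liver mitochondria challenged with calcium chloride; signal normalized to the plate average as 100%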
# [14] = polyglutamine aggregate formation blockers (AID 1604); conditions: polyglutamine-induced protein aggregation inhibition assay; stronger effect = higher value; tested at 2.5 µM
# [15] = glutamate transport activators, MN-1 cells, MN-1 cell line (AID 1612); conditions: MN-1 motor neuron cells, stronger effect = higher value;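 also: tested at 1 µM final; 0% = mean of DMSO vehicle wells on each plate; positive means more glutamate uptake than control and negative means less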
# [16] = GFP-Q80 aggregate reduction, neuronal-like cells, cell-based, NGF-treated PC12, GFPQ80 (AID 1614); conditions: PC12 NGF-treated GFP-polyQ80 inclusion reduction;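 also: lower means fewer inclusions and 0 means no inclusions at all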
# [17] = 75Q-TubH aggregate inhibition, S. cerevisiae, yeast (AID 1616); conditions: S. cerevisiae 75Q-TubH polyglutamine aggregation suppression; stronger effect = higher value
# [18] = P. berghei load reduction in hepatocytes – cell-based, HepG2, luciferase luminescence, HepG2 viability, primary screen (AID 624349; in the data active = parasite load remaining mostly below about 12%, no sharp cut-off; inactive = mostly above about 10%;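 also: 100% = mean of DMSO negative control wells on the same plate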); conditions: P. berghei liver stage in HepG2, luciferase luminescence, concentration not given here; parasite load remaining: stronger effect = lower value; viability: measured here: HepG2 viability without parasites
# [19] = biological target: Mitogen-activated protein kinase 7 (Homo sapiens) (UniProt Q13164); experiment: Gal4-ERK5 driven luciferase induction – cell-based, HTS, primary screen (AID 1508626;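 active = luciferase signal above three times the same-plate solvent-only control wells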;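 also: luciferase driven by Gal4-ERK5 fusion binding five Gal4 sites before minimal TATA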); conditions: HeLa Gal4-ERK5 transactivation, 18 h, at 5 µM, stronger effect = higher value
# [20] = measured here: epithelial PC-3E GFP cell survival
# [21] = measured here: mesenchymal TEM4-18 mCherry cell survival
# [22] = stronger effect = lower value, cell number ratio, induced over uninduced
# [23] = measured here: relative caspase fold change +Dox/-Dox
# [24] = measured here: total cells with miR-34 induction, stronger effect = lower value
# [25] = measured here: total cells without miR-34 induction
# [26] = MELAS cybrid survival, CellTiter-Glo 48 h, stronger effect = higher value
# [27] = Rieske KO mouse fibroblast survival, CellTiter-Glo 72 h
# 6-phosphogluconate dehydrogenase, decarboxylating (Homo sapiens), sequence (P52209 whole entry, looked up): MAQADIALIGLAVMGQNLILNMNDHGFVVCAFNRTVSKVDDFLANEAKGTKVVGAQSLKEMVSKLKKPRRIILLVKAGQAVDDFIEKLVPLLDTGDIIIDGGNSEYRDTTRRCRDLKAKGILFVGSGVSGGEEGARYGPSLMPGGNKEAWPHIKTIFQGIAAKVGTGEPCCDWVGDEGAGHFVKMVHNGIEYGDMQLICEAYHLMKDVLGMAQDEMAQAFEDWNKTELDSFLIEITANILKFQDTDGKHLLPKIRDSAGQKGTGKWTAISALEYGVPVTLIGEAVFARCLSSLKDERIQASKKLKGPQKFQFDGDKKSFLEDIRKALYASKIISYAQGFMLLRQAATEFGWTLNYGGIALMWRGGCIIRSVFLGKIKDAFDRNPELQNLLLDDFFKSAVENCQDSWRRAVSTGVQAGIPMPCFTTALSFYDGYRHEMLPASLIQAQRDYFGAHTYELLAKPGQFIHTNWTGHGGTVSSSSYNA
# Mitogen-activated protein kinase 7 (Homo sapiens), sequence (Q13164 whole entry, looked up, the tested form may be a part): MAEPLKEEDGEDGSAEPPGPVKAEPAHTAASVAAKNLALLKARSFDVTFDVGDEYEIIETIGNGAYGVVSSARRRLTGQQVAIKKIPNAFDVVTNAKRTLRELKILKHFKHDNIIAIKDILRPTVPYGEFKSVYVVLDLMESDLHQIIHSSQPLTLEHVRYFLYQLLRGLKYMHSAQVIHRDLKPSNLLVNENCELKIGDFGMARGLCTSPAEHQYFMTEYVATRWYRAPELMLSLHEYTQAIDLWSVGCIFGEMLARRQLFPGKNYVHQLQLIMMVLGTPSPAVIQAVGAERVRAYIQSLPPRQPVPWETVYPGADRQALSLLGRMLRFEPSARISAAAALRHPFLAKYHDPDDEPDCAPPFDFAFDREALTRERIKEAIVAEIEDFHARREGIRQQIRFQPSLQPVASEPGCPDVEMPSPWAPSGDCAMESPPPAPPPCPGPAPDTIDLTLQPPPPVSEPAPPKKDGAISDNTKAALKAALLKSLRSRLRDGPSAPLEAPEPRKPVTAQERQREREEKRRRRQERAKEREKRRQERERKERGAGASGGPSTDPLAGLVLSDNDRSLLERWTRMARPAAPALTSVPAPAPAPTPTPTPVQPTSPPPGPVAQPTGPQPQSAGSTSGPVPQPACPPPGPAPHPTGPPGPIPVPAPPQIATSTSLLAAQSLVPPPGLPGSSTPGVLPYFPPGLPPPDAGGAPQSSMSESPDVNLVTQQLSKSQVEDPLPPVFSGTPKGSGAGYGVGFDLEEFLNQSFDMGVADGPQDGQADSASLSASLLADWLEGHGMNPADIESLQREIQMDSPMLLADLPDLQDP
smiles,measurement,setting,value
COc1cccc(-c2cc(=O)c3ccc(OC)cc3o2)c1,inhibition,[1],-2.44% (inactive)
same,red/green cell ratio (normalised),[2],1.01 (inactive)
same,normalised cell number,[2]; [20],1.02
same,normalised cell number,[2]; [21],1.03
Cc1cc(O)c2c(c1)C(=O)c1cc(O)cc(O)c1C2=O,period change,[3],0.05 h (inactive)
same,inhibition,[4],0% (inactive)
same,fluorescence ratio (interference),[5],1 (inactive)
same,inhibition,[1],2.17% (inactive)
same,red/green cell ratio (normalised),[2],1.05 (inactive)
same,normalised cell number,[2]; [20],1.08
same,normalised cell number,[2]; [21],1.13
same,fold change,[6]; [22],1.01 (inactive) and 0.837 (inactive)
same,fold change,[6]; [23],1.12 and 1.08
same,cell count,[6]; [24],8200 and 6790
same,cell count,[6]; [25],8110
same,outcome,[7],inactive
same,z-score,[8]; [26],-0.41 (inactive)
same,z-score,[8]; [27],0.119
same,z-score,[9],0.08 (inactive)
CC[C@H]1OC(=O)[C@H](C)[C@@H](O[C@H]2C[C@@](C)(OC)[C@@H](O)[C@H](C)O2)[C@H](C)[C@@H](O[C@@H]2O[C@H](C)C[C@H](N(C)C)[C@H]2O)[C@](C)(O)C[C@@H](C)/C(=N\OCOCCOC)[C@H](C)[C@@H](O)[C@]1(C)O,inhibition,[10],1.74%
same,score,[11],0.81
same,rescue above control,[12],1.9
same,cytochrome c release ratio,[13],0.93
same,inhibition of aggregation,[14],60.6%
same,glutamate uptake change,[15],2.1%
same,inclusion score,[16],2
same,aggregation suppression score,[17],0.306
same,parasite load remaining,[18],160% (inactive) and 51.6% (inactive)
same,viability,[18],87.6% and 99.8%
same,inhibition,[1],16.8% (inactive)
same,red/green cell ratio (normalised),[2],1 (inactive)
same,normalised cell number,[2]; [20],1.13
same,normalised cell number,[2]; [21],1.13
same,fold change,[6]; [22],0.869 (inactive)
same,fold change,[6]; [23],4.54
same,cell count,[6]; [24],10400
same,cell count,[6]; [25],12000
same,z-score,[8]; [26],-0.323 (inactive)
same,z-score,[8]; [27],-0.397
same,luciferase signal,[19],84 AU (inactive)
